Measurements: PubChem BioAssay AID1159580 (chemical genetic matrix, 2015)
The whole screen tested about 5,500 compounds, of which about 2,000 (36%) were called active. Roughly 18% stayed inconclusive and do not appear here. No stated cut-off is given here; in the data, active means normalized growth mostly below about 0.91 (no sharp cut-off); inconclusive means no clear call, values can overlap the other calls; inactive means mostly above about 0.92. The list shows a part of the results.

Experiment: chemical genetic growth profiling, strain panel (AID 1159580);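 further: tested at 20 µM; growth read once vehicle control cultures reached saturation at 30 °C; 1 = growth at the plate median or of vehicle wells; lower values mean less growth of the strain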
Conditions: S. cerevisiae deletion strains, growth OD

Measured: normalized growth

COC(=O)C1=COC(OC2OC(CO)C(O)C(O)C2O)C2C(C)CC(=O)C12 (configuration not stated)
inactive: locus YAL021C, strain ccr4, active compounds read low 1.03 | locus YAL026C, strain drs2, active compounds read low 1.02 | locus YAL030W, strain snc1, active compounds read low 1.03 | locus YBL061C, strain skt5, active compounds read low 1.02 | locus YBR009C, strain hhf1, active compounds read low 1.01 | locus YBR023C, strain chs3, active compounds read low 1.03 | locus YBR171W, strain sec66, active compounds read low 1.04 | locus YBR231C, strain swc5, active compounds read low 1.04 | locus YBR279W, strain paf1, active compounds read low 1.03 | locus YCL011C, strain gbp2, active compounds read low 1.03 | locus YCL016C, strain dcc1, active compounds read low 1.02 | locus YCL061C, strain MRC1, active compounds read low 1.03 | locus YCL069W, strain vba3, active compounds read low 1.03 | locus YCR088W, strain abp1, active compounds read low 1.03 | locus YDL005C, strain med2, active compounds read low 1.04 | locus YDL040C, strain nat1, active compounds read low 1.03 | locus YDR001C, strain nth1, active compounds read low 1.03 | locus YDR069C, strain doa4, active compounds read low 1.02 | locus YDR137W, strain rgp1, active compounds read low 1.07 | locus YDR159W, strain sac3, active compounds read low 1.01 | locus YDR195W, strain ref2 1.02 | locus YDR297W, strain sur2, active compounds read low 1.02 | locus YDR334W, strain swr1, active compounds read low 1.03 | locus YDR335W, strain msn5, active compounds read low 1.03 | locus YDR392W, strain spt3, active compounds read low 0.935 | locus YEL003W, strain gim4, active compounds read low 1.03 | locus YEL037C, strain rad23, active compounds read low 1.02 | locus YEL061C, strain CIN8 (second series), active compounds read low 1.03 | locus YER015W, strain faa2, active compounds read low 1.04 | locus YER016W, strain bim1, active compounds read low 1.04 | locus YER111C, strain swi4, active compounds read low 1.03 | locus YER155C, strain BEM2 (second series), active compounds read low 1.02 | locus YFR010W, strain ubp6, active compounds read low 1.03 | locus YGL167C, strain pmr1, active compounds read low 1.03 | locus YGL173C, strain kem1, active compounds read low 1.03 | locus YGL227W, strain vid30, active compounds read low 1.03 | locus YGL240W, strain doc1, active compounds read low 1.02 | locus YGL253W, strain hxk2, active compounds read low 1.05 | locus YHR013C, strain ard1, active compounds read low 1.07 | locus YHR027C, strain rpn1, active compounds read low 1.03 | locus YHR142W, strain chs7, active compounds read low 1.04 | locus YJL092W, strain hpr5, active compounds read low 1.03 | locus YJL095W, strain BCK1 (second series), active compounds read low 1.03 | locus YJL115W, strain asf1, active compounds read low 1.02 | locus YJL129C, strain trk1, active compounds read low 1.06 | locus YJL154C, strain vps35, active compounds read low 1.02 | locus YJL164C, strain tpk1, active compounds read low 1.01 | locus YJL166W, strain qcr8, active compounds read low 1.05 | locus YJL187C, strain SWE1, active compounds read low 1.04 | locus YKL160W, strain elf1, active compounds read low 1.04 | locus YKR026C, strain gcn3, active compounds read low 1.03 | locus YKR091W, strain srl3, active compounds read low 1.02 | locus YLL001W, strain dnm1, active compounds read low 1.05 | locus YLL026W, active compounds read low 1.02 | locus YLL041C, strain sdh2, active compounds read low 1.02 | locus YLR027C, strain aat2, active compounds read low 1.02 | locus YLR221C, strain rsa3, active compounds read low 1.03 | locus YLR258W, strain gsy2, active compounds read low 1.01 | locus YLR262C, strain YPT6 (second series), active compounds read low 1.05 | locus YLR320W, strain mms22, active compounds read low 1.04 | locus YLR342W, strain FKS1, active compounds read low 1.03 | locus YLR357W, strain rsc2, active compounds read low 1.05 | locus YLR370C, strain arc18, active compounds read low 1.03 | locus YLR384C, strain iki3, active compounds read low 1.02 | locus YML120C, strain ndi1, active compounds read low 1.03 | locus YMR058W, strain fet3, active compounds read low 1.03 | locus YMR125W, strain sto1, active compounds read low 1.04 | locus YMR129W, active compounds read low 1.03 | locus YMR205C, strain PFK2, active compounds read low 1.05 | locus YMR231W, strain pep5, active compounds read low 1.03 | locus YNL071W, strain lat1, active compounds read low 1.04 | locus YNL209W, strain ssb2, active compounds read low 1.02 | locus YNL248C, strain rpa49, active compounds read low 1.06 | locus YNL322C, strain KRE1 (second series), active compounds read low 1.03 | locus YNR049C, strain mso1, active compounds read low 1.02 | locus YOR001W, strain rrp6, active compounds read low 0.987 | locus YOR070C, strain gyp1, active compounds read low 1.02 | locus YOR080W, strain dia2, active compounds read low 1.02 | locus YOR083W, strain WHI5, active compounds read low 1.04 | locus YOR106W, strain vam3, active compounds read low 1.09 | locus YOR265W, strain rbl2, active compounds read low 1.01 | locus YOR270C, strain vph1, active compounds read low 1.11 | locus YOR290C, strain snf2, active compounds read low 1.03 | locus YPL051W, strain arl3, active compounds read low 1.04 | locus YPL078C, strain atp4, active compounds read low 1.06 | locus YPL106C, strain sse1, active compounds read low 1.01 | locus YPL240C, strain hsp82, active compounds read low 1.02
